Results published in ChEMBL document CHEMBL1961873, “Compounds: GSK PKIS; Assays: Nanosyn kinase panel” (2012).

Columns and labels:
[1] = molecular target: Sphingosine kinase 1 (Homo sapiens) (UniProt Q9NYA1); conditions: at 1 µM;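 note: mean SPHK1 inhibition value reported from the GSK PKIS kinase panel screen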
[2] = molecular target: T1, Sphingosine kinase 2 (Homo sapiens) (UniProt Q9NRA0); conditions: at 0.1 µM
T1 sequence (whole entry): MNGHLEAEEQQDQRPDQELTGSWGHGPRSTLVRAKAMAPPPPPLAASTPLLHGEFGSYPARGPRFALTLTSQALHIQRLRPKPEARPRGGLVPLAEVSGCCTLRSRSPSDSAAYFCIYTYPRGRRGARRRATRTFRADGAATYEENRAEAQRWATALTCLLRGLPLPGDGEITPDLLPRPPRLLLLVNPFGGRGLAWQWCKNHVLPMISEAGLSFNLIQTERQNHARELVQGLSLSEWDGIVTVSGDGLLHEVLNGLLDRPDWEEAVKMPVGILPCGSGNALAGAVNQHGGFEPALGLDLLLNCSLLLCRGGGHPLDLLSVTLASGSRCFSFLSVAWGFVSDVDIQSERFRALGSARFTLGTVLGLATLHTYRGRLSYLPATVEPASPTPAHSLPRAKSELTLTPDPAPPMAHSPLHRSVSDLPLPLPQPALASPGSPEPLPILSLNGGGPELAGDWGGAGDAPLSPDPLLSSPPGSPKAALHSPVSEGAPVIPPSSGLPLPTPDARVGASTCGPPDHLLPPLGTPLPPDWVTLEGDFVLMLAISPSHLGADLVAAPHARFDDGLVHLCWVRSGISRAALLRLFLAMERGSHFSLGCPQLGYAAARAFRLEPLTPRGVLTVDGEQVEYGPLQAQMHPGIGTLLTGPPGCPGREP

[3] = molecular target: T1, Sphingosine kinase 2 (Homo sapiens); conditions: at 1 µM
[4] = molecular target: Casein kinase II subunit alpha (Homo sapiens) (UniProt P68400); conditions: at 0.1 µM
[5] = molecular target: Casein kinase II subunit alpha (Homo sapiens) (UniProt P68400); conditions: at 1 µM
[6] = molecular target: T2, Inhibitor of nuclear factor kappa-B kinase subunit alpha (Homo sapiens) (UniProt O15111); conditions: at 0.1 µM
T2 sequence (whole entry): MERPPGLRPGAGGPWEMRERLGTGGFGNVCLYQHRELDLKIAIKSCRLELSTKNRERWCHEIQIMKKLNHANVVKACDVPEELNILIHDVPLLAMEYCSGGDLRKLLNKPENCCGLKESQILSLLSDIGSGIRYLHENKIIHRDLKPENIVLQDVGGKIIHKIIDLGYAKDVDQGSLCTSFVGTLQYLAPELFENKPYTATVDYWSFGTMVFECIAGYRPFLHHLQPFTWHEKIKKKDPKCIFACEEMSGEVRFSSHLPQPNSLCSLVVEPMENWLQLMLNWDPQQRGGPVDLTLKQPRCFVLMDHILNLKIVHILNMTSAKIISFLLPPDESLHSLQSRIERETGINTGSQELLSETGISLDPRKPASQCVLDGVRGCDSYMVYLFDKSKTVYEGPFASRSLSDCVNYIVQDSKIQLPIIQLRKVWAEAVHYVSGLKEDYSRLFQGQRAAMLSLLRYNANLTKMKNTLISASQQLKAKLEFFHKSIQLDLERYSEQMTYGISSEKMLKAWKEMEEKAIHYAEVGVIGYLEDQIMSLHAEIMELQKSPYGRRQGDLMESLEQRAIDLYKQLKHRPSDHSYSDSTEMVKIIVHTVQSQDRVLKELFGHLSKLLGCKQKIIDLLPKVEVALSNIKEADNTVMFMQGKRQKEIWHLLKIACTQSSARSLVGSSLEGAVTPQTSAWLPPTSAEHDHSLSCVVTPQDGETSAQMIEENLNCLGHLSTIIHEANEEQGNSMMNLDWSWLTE

[7] = molecular target: T2, Inhibitor of nuclear factor kappa-B kinase subunit alpha (Homo sapiens); conditions: at 1 µM
[8] = molecular target: T3, Inhibitor of nuclear factor kappa-B kinase subunit beta (Homo sapiens) (UniProt O14920); conditions: at 0.1 µM
T3 sequence (whole entry): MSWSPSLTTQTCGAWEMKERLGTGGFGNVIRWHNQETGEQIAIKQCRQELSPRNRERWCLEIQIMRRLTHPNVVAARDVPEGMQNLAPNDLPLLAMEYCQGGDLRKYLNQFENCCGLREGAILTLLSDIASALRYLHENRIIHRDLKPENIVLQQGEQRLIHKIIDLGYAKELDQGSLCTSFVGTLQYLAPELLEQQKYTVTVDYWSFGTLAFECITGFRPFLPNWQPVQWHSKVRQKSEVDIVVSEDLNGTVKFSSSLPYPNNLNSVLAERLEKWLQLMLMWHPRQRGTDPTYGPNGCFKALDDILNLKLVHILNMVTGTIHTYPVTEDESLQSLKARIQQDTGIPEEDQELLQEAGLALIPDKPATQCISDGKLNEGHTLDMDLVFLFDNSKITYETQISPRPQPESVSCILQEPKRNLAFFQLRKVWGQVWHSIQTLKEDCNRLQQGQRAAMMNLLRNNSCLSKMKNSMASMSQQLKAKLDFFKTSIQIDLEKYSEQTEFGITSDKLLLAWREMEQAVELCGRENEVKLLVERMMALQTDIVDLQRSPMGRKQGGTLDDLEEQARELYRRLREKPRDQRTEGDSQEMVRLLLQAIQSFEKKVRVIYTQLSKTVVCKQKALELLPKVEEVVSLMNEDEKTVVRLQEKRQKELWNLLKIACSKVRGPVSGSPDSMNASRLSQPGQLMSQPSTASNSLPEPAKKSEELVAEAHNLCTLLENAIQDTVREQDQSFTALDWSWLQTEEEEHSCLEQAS

[9] = molecular target: T3, Inhibitor of nuclear factor kappa-B kinase subunit beta (Homo sapiens); conditions: at 1 µM
[10] = molecular target: T4, Inhibitor of nuclear factor kappa-B kinase subunit epsilon (Homo sapiens) (UniProt Q14164); conditions: at 0.1 µM;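 note: mean inhibition of IKKε reported, from the GSK PKIS dataset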
T4 sequence (whole entry): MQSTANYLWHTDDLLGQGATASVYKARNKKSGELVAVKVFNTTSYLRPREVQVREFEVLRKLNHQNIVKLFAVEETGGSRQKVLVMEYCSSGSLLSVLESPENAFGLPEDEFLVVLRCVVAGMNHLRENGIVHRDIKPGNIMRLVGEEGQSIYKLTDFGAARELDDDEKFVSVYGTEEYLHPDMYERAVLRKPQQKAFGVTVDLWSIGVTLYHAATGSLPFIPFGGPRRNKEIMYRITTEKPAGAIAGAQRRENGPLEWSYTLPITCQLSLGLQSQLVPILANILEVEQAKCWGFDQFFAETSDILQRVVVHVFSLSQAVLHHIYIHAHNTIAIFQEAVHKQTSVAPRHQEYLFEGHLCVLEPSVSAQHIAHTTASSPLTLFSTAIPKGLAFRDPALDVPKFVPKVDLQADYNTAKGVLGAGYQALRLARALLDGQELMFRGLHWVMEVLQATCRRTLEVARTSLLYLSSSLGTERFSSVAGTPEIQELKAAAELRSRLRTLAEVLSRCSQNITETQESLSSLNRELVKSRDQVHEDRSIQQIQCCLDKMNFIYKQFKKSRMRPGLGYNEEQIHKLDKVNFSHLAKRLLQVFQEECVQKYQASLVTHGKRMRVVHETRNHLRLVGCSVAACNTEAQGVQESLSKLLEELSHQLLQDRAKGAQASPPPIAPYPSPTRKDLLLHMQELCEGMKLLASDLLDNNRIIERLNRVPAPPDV

Casein kinase II subunit alpha (Homo sapiens), sequence (P68400 whole entry, looked up): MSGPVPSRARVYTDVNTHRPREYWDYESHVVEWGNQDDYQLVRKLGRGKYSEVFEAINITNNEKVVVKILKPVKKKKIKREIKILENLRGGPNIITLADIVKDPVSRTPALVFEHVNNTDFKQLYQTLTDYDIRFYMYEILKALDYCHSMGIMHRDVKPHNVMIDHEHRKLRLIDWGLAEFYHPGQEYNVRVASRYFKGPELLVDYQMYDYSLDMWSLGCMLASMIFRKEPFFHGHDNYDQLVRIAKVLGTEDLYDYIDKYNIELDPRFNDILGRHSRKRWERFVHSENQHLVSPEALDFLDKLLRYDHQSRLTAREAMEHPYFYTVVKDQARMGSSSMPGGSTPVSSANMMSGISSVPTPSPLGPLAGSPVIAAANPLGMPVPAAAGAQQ
Sphingosine kinase 1 (Homo sapiens), sequence (Q9NYA1 whole entry): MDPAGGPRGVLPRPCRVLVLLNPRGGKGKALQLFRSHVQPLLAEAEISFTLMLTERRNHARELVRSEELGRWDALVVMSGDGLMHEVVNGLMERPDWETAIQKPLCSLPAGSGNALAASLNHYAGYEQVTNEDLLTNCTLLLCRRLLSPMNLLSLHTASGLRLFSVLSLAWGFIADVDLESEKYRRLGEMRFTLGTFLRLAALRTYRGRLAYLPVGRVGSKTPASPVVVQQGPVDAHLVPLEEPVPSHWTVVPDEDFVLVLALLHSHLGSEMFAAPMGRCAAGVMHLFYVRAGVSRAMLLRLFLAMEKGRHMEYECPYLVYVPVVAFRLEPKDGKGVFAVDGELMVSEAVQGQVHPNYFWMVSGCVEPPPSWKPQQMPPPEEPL

Row | SMILES | inhibition [1] [%] | inhibition [2] [%] | inhibition [3] [%] | inhibition [4] [%] | inhibition [5] [%] | inhibition [6] [%] | inhibition [7] [%] | inhibition [8] [%] | inhibition [9] [%] | inhibition [10] [%]
1 | Nc1nc(-c2ccc(F)cc2)c(-c2ccc3ncccc3n2)s1 | -1.38 | -1.13 | -1.05 | 6.47 | 13 | 2.92 | 5.46 | 5.24 | 4.99 | 6.57
2 | O=C(Nc1n[nH]c2cc(-c3ccc(F)cc3)ccc12)C1CC1 | 0.32 | 0.15 | -0.37 | 2.04 | 0.79 | 4.81 | -0.71 | 4.46 | 2.08 | 4.25
3 | CCn1c(-c2nonc2N)nc2ccccc21 | 1.74 | 13.1 | -0.24 | 0.89 | -1.31 | -3.92 | -1.19 | 2.35 | -1 | 2.9
4 | Cc1ccc(O)cc1Nc1ccnc2cc(-c3ccccn3)ccc12 | 0.38 | 0.62 | -0.19 | 1.53 | -1.39 | 1.97 | -1.79 | 6.75 | 1.3 | 5.73
5 | COc1ccc2[nH]c3c4[nH]c5ccc(OC)cc5c4c4c(c3c2c1)C(=O)NC4=O | -1.68 | -2.46 | -0.32 | 6.4 | 15.9 | 5.28 | 6.84 | 3.54 | 4.71 | 13.5
6 | CS(=O)(=O)CCNCc1coc(-c2ccc3ncnc(Nc4ccc(OCc5ccccc5)cc4)c3c2)c1 | -1.49 | 0 | -0.98 | 1.05 | 6.53 | 4.1 | 2.85 | 3.35 | 5.11 | 4.2
7 | COc1cc(/C=N/Nc2ncnc3[nH]ncc23)ccc1O | -2.47 | 0.06 | 0.42 | 8.38 | 34.8 | 14.9 | 62 | 5.05 | 13.6 | 0.87
8 | Cc1ccc2c(-c3ccnc(Nc4ccccc4)n3)c(-c3ccc(F)cc3)nn2n1 | 1.05 | -1.64 | 0 | 1.08 | -2.67 | 5 | 0.7 | 4.32 | 1.74 | 1.25
9 | Cc1cccc(Nc2ncc(-c3ccccc3)o2)c1 | 3.75 | 0.62 | -1.72 | 4.16 | 3.49 | 3.87 | 7.95 | 4.82 | 5.08 | 5.18
10 | FC(F)(F)c1cccc(-c2nn3ncccc3c2-c2ccnc(Nc3ccc4c(c3)OCCO4)n2)c1 | 1.14 | 0.13 | -0.65 | 0.21 | -1.98 | 3.23 | 0.65 | 2.71 | 0.36 | 2.48
11 | CNC(=O)c1cc(-c2ccc(F)cc2)cc(-c2ccc(S(=O)(=O)N3CCCC3)cc2)c1N | -1.82 | -0.5 | -0.63 | 15.5 | 3.05 | 7.04 | 4.67 | 5.48 | 5.18 | 2.88
12 | COC(=O)Nc1nc2ccc(S(=O)(=O)c3ccc(NC(=O)Nc4cc(C(F)(F)F)ccc4F)cc3)cc2[nH]1 | -2.79 | -0.31 | 0.98 | -0.42 | -2.21 | 6.4 | 2.23 | 5.3 | 7.84 | 2.8
13 | CN1CCC(n2cnc(-c3ccc(F)cc3)c2-c2ccnc(N)n2)CC1 | -3.49 | 0 | -1.67 | 8.38 | 42.7 | 1.97 | 6.98 | 4.41 | 4.02 | 3.07
14 | N#Cc1c(NC(=O)c2ccc(F)cc2)sc2c1CCCC2 | -1.09 | 0.33 | 0 | 0.61 | 1.89 | 5.73 | 4.51 | 1.94 | 4.15 | 2.43
15 | CCCN1CCC(c2ccc(Nc3nc(Nc4cc(F)ccc4C(N)=O)c4cc[nH]c4n3)c(OC)c2)CC1 | -2.44 | 0 | 0 | 32.4 | 70.3 | 2.7 | 18.7 | 0.13 | 7.11 | 6.68
16 | CCNC(=O)O[C@H]1CN[C@H](C#Cc2cc3ncnc(Nc4ccc(OCc5cccc(F)c5)c(Cl)c4)c3s2)C1 | -0.72 | 0.52 | -3.06 | 0.94 | -1.06 | 2.78 | -6.68 | 3.34 | 1.97 | 2.87
